These results are taken from PubChem BioAssay (NCATS).

Inconclusive results are not listed. Where a call stands in place of a potency, no number is given. Active and inactive are the calls of the source. Unless noted, calls come from the whole dose curve; as a rule, active = well fitted curve in the direction sought with a large enough effect; inconclusive = small, poorly fitted or top-dose-only effect, or another doubt; inactive = no such curve, though single readings can be large; an effect the other way counts as inactive or inconclusive.

Chain of Alpha-galactosidase (Coffea arabica) (Q42656 whole entry, looked up): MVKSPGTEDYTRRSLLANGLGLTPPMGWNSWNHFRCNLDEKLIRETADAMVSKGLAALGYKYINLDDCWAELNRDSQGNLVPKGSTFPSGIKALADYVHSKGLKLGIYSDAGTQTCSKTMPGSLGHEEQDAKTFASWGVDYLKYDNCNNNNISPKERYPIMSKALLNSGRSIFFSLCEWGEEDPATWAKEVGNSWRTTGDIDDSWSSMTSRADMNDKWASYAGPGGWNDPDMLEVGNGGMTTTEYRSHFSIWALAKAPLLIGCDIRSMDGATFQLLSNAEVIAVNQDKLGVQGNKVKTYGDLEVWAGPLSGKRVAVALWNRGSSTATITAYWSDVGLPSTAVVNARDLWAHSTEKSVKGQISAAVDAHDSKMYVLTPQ

For one assay, the target named is Alpha-galactosidase (Coffea arabica) (UniProt Q42656). Description: Counterscreen for Glucocerebrosidase Inhibitors: qHTS Assay for Coffee Bean alpha-Galactosidase at pH 4.5 (AID 957). As to conditions: purified coffee bean alpha-galactosidase, fluorogenic substrate; series mostly up to 76.9 µM. In a few lines:
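Coffee bean enzyme (2 nM) with 80 uM 4-methylumbelliferyl alpha-D-galactopyranoside in 50 mM citric acid, 0.005% Tween-20, pH 4.5, 20 min at room temperature; compounds 0.7 nM–77 uM. Stopped at pH 10, fluorescence 365/440 nm; AC50 from Hill fits.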
Regarding `Cn1cc(C2=C(c3ccc(Cl)cc3Cl)C(=O)NC2=O)c2ccccc21`, the result was inactive.
Turning to `Nn1nnc2ccccc21`, the result was inactive.
In the case of `NC/C=C\C(=O)O`, the result was inactive.

A further assay has the same target. Kind of assay: Counterscreen for Glucocerebrosidase Inhibitors: qHTS Assay for Coffee Bean alpha-Galactosidase at pH 5.9 (AID 998). As to conditions: coffee bean alpha-galactosidase enzyme assay; series mostly up to 76.9 µM. The method in brief: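 Green coffee bean enzyme (2 nM final) was incubated with compounds (0.7 nM–77 uM) and 4-methylumbelliferyl alpha-D-galactopyranoside (80 uM) in citrate buffer pH 5.9, 20 min at room temperature. High-pH stop; fluorescence 365/440 nm; AC50 from Hill fits.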
Background: Counterscreens check selectivity or assay interference.
Turning to `Cn1cc(C2=C(c3ccc(Cl)cc3Cl)C(=O)NC2=O)c2ccccc21`, the call was inactive.
Regarding `Nn1nnc2ccccc21`, the call was inactive.
Consider `NC/C=C\C(=O)O`, for which the compound was called inactive.

Tested on in a further assay: not listed separately
Kind of assay: Validation screen for inhibitors of Lassa infection (AID 463096; calls by dose curve). The conditions noted are these: Lassa virus infection, cell-based; series mostly up to 46.1 µM.
Consider `Cn1cc(C2=C(c3ccc(Cl)cc3Cl)C(=O)NC2=O)c2ccccc21`, for which the Potency entry is “inactive”.
On the same count and under the same terms, the value for `Nn1nnc2ccccc21` was “inactive”; that for `C[C@@]1(C2CCCC2)Cc2cc(OCC(=O)O)c(Cl)c(Cl)c2C1=O` was “inactive”; that for `O=C1c2c(O)cc(O)cc2OC(c2ccc(O)c(O)c2)C1O` (stereo not given) was “inactive”.
Consider `NC/C=C\C(=O)O`, for which the Potency entry was “inactive”.

Tested on in another assay: not listed separately
Kind of assay: Inducers of the Endoplasmic Reticulum Stress Response (ERSR) in human glioma: Validation (AID 504836). The conditions noted are these: human glioma cells, ER stress response reporter; series mostly up to 38.3 µM. The method in brief:
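Stably transfected U87-MG human glioma cells carrying a GRP78-based luminescent sensor were seeded at 1000 cells/well, pin-dosed with compounds and incubated 16 h. Luciferase reagent was then added, and end-point luminescence was read after 10 min at room temperature.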
Turning to `Cn1cc(C2=C(c3ccc(Cl)cc3Cl)C(=O)NC2=O)c2ccccc21`, the outcome was inactive.
Consider `Nn1nnc2ccccc21`, for which the compound was classed as inactive.
For the compound `C[C@@]1(C2CCCC2)Cc2cc(OCC(=O)O)c(Cl)c(Cl)c2C1=O`, the result was inactive.
As to `CCc1ccc(/C=C2/SC(=S)NC2=O)cc1`, the compound was classed as inactive.

Tested on in a further assay: not listed separately
Kind of assay: qHTS for Inhibitors of the Functional Ribonucleoprotein Complex (vRNP) of Lassa (LASV) Arenavirus: LASV Primary Screen - GLuc reporter signal (AID 1347082; calls by dose curve; tested in HEK293 reporter line; note: nearly all actives have a fitted effect of over 60% in size; note: potency is the fitted concentration of half-maximal effect). As to conditions: LASV minigenome vRNP, Gaussia luciferase reporter; series mostly up to 57.5 µM. Background: Quantitative high-throughput screening tests each substance at several concentrations.
For `Cn1cc(C2=C(c3ccc(Cl)cc3Cl)C(=O)NC2=O)c2ccccc21`, the Potency entry was “inactive”.
With `N#CNC(=NCCCCCCOc1ccc(Cl)cc1)Nc1ccncc1`, the Potency is 0.0343 µM (active).
For `CC1(C)CCC[C@@]2(C)C1CC[C@@](C)(O)[C@@H]2CC[C@@](C)(O)C1CO1` (stereo not given in full), the Potency result was “inactive”.
Regarding `COc1ccc(Cc2ccc(NC(N)=O)cc2)cc1-c1cccc(Cl)c1`, the Potency result is “inactive”.
With `O=C1NC(=O)C(=Cc2ccc(-c3ccc(F)cc3O)o2)S1`, the Potency entry was “inactive”.
Turning to `CC(C)C[C@H](NC(=O)CNC(=O)c1cc(Cl)ccc1Cl)B1OC(=O)CC(CC(=O)O)(C(=O)O)O1` (stereo not given in full), the Potency is 7.69 µM (active).
As to `Nc1nc(F)nc2c1ncn2[C@@H]1O[C@H](COP(=O)(O)O)[C@@H](O)[C@H]1O`, the Potency entry was “inactive”.
Take `Cc1ccc([C@@H]2O[C@H](CO)[C@@H](O)[C@H](O)[C@@H]2O)cc1Cc1ccc(-c2ccc(F)cc2)s1`: the Potency result is “inactive”.
For the compound `OC1c2ccccc2N=C2CCCN21` (stereo not given), the Potency result is “inactive”.
The same measure, in the same setting: under `O=C1NC(=O)C(=Cc2ccc3nccnc3c2)S1` stands “inactive”; under `COc1cc(C(=O)O[C@H]2C/C(C)=C/CC[C@@]3(C)O[C@@H]3[C@H](O)[C@@H]2C(C)C)cc(OC)c1OC`, “inactive”.
As for `C=CCc1ccc(O)c(-c2ccc(O)c(CC=C)c2)c1`, the Potency result was “inactive”.
As for `C=C1C[C@H](OC(=O)C(C)(O)CCl)C2C(=C)C(=O)O[C@@H]2C2C1C[C@H](O)[C@]2(O)CCl` (stereo not given in full), the Potency entry is “inactive”.
For `CCN(CC)CCCCNc1ncc2c(n1)N(C)C(=O)N(c1c(Cl)c(OC)cc(OC)c1Cl)C2`, the Potency is 34.3 µM (active).
Turning to `COc1ccc(-c2cc(=O)c3c(OC)c(OC)c(OC)c(OC)c3o2)cc1`, the Potency entry is “inactive”.
Regarding `COc1ccc(Nc2cc(-c3cnc(N)nc3)nc(N3CCOCC3)n2)cn1`, the Potency was 12.2 µM (active).
On the same count and under the same terms, the value for `C[C@]12CC[C@@H]3c4ccc(O)cc4CC[C@H]3[C@H]1C[C@@H](O)[C@H]2O` was “inactive”.
`Cc1ccc2nc(NCCN)c3ncc(C)n3c2c1`: the Potency was 17.2 µM (active).
For the compound `Nn1nnc2ccccc21`, the Potency result is “inactive”.
On to `COc1cc2c(cc1OC)[C@@H]1Cc3ccc(OC)c(OC)c3CN1CC2`, for which the Potency result is “inactive”.
For the compound `C[C@@]1(C2CCCC2)Cc2cc(OCC(=O)O)c(Cl)c(Cl)c2C1=O`, the Potency entry is “inactive”.
On the same count and under the same terms, the value for `CCS(=O)(=O)N1CC(CC#N)(n2cc(-c3ncnc4[nH]ccc34)cn2)C1` was “inactive”; that for `C[C@]12CC[C@H]3C(=CCc4cc(O)ccc43)[C@@H]1CCC2=O` was “inactive”.
On the same count and under the same terms, the value for `OCC1OC(n2cnc3c(NCc4ccccc4O)ncnc32)C(O)C1O` (stereo not given) was “inactive”; that for `C[C@@H]1C(=O)O[C@H]2[C@H](O)[C@@]34[C@H]5CC(C(C)(C)C)[C@]36[C@H](OC(=O)[C@H]6O)O[C@]4(C(=O)O5)[C@@]12O` (stereo not given in full) was “inactive”; that for `COc1cc2c(c(OC)c1OC)-c1ccc(OC)c(=O)cc1[C@@H](NC=O)CC2` was 35.5 µM (active).
For the compound `CN1CCc2c(c3ccccc3n2Cc2ccc(C(=O)NO)cc2)C1`, the Potency result is “inactive”.
Regarding `CC(=O)O[C@@]12CO[C@H]1C[C@H](O)[C@@]1(C)C(=O)[C@H](O)C3=C(C)[C@@H](OC(=O)C(O)[C@@H](NC(=O)OC(C)(C)C)c4ccccc4)C[C@@](O)([C@@H](OC(=O)c4ccccc4)[C@@H]21)C3(C)C` (stereo not given in full), the Potency entry was “inactive”.
Consider `COC(=O)Nc1ccc(-c2nc(N3CCOCC3)c3cnn(C4CCN(Cc5cccnc5)CC4)c3n2)cc1`, for which the Potency was 0.109 µM (active).
Still for that read-out and setting: under `O=C1c2c(O)cc(O)cc2OC(c2ccc(O)c(O)c2)C1O` (stereo not given) stands “inactive”; under `COc1ccc(-c2oc3cc(OC)c(O)c(OC)c3c(=O)c2OC)cc1O`, “inactive”; under `NC/C=C\C(=O)O`, “inactive”.
On the same count and under the same terms, the value for `CC=CC(C)=CC(C)C(=O)CC(O)CC1CC(=O)NC(=O)C1` (stereo not given) was “inactive”; that for `CCc1ccc(/C=C2/SC(=S)NC2=O)cc1` was “inactive”; that for `O=C(C=Cc1ccccc1O)c1ccccc1O` was “inactive”.
`O=C1NC(=O)C(=Cc2ccc(-c3ccc(F)cc3)o2)S1`: the Potency result was “inactive”.
Consider `CCCCOP(=O)(O)OCCCC`, for which the Potency result was “inactive”.
For `C=CC(=O)Nc1cc(NC(=O)c2ccc(C)c(NC(=O)c3ccno3)c2)cc(C(F)(F)F)c1`, the Potency result was “inactive”.
Regarding `CC=C(C(=CC)c1ccc(O)cc1)c1ccc(O)cc1`, the Potency result is “inactive”.
Turning to `NS(=O)(=O)OC[C@@H]1C[C@@H](n2ccc3c(N[C@H]4CCc5ccccc54)ncnc32)C[C@H]1O`, the Potency result is “inactive”.
